Assay [1] can be described thus: polyglutamine-triggered caspase-3 activation inhibitors, cell-based (AID 1583). As to conditions: polyglutamine-induced caspase-3 activation, cell assay; stronger effect = higher value;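 tested at 10 µM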.
A short description of assay [2]: suppressors of polyQ aggregation in yeast, 75Q-TubU reporter (AID 1593). As to conditions: Yeast 75Q polyglutamine aggregation reporter.
Assay [3] in a line: rescue of polyQ-huntingtin neuronal dysfunction in worms, whole organism, C. elegans mechanosensory neurons, N-terminal huntingtin (AID 1599). To be noted: touch response, stronger effect = higher value.
Assay [4] is described as follows: inhibitors of mitochondrial cytochrome c release, biochemical, purified mitochondria (AID 1603).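 Also: mouse liver mitochondria challenged with calcium chloride; signal normalized to the plate average as 100%.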 To be noted: stronger effect = lower value.
The nature of assay [5]: inhibitors of polyQ protein aggregation (AID 1604). To be noted: polyglutamine-induced protein aggregation inhibition assay; stronger effect = higher value; tested at 2.5 µM.
Assay [6] in a line: enhancers of glutamate uptake in motor neurons, MN-1 cell line (AID 1612).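 Also: tested at 1 µM final; 0% = mean of DMSO vehicle wells on each plate; positive means more glutamate uptake than control and negative means less.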 To be noted: MN-1 motor neuron cells, stronger effect = higher value.
Assay [7] in a line: reducers of polyQ inclusions in PC12 cells, cell-based, NGF-treated PC12, GFPQ80 (AID 1614).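 Also: lower means fewer inclusions and 0 means no inclusions at all.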 As to conditions: PC12 NGF-treated GFP-polyQ80 inclusion reduction.
Assay [8] in a line: suppressors of polyglutamine aggregation in yeast, 75Q-TubH (AID 1616). To be noted: S. cerevisiae 75Q-TubH polyglutamine aggregation suppression; stronger effect = higher value.
Assay [9] can be described thus: hESC survival regulators, cell-based (AID 493140).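 Also: cells exposed to compounds for four days before counting.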 To be noted: human embryonic stem cell survival screen; stronger effect = higher value.
A short description of assay [10]: liver-stage malaria parasite growth inhibition, primary screen, cell-based, HepG2, luciferase luminescence, HepG2 viability (AID 624349; in the data active = parasite load remaining mostly below about 12%, no sharp cut-off; inactive = mostly above about 10%;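 also: 100% = mean of DMSO negative control wells on the same plate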). To be noted: P. berghei liver stage in HepG2, luciferase luminescence, concentration not given here; parasite load remaining: stronger effect = lower value; viability: measured here: HepG2 viability without parasites.
In assay [11] the target is 6-phosphogluconate dehydrogenase, decarboxylating (Homo sapiens) (UniProt P52209). Nature of the assay: 6PGD enzyme inhibitors, primary screen, biochemical, human, recombinant enzyme, NADPH absorbance (AID 1159550;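 active = at least 20% inhibition of 6-phosphogluconate dehydrogenase activity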). As to conditions: recombinant 6PGD, NADPH absorbance 341 nm; at 10 µM; stronger effect = higher value.
Assay [12] can be described thus: differential killing of epithelial or mesenchymal cells, primary screen, imaging, PC-3E GFP, TEM4-18 mCherry, co-culture (AID 1345086;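 active = compounds killing one labelled cell type while sparing the other, by normalised counts and ratio limits, not self-fluorescent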;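 as to all read-outs here: cells exposed to compound for 72 h before imaging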;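 as to red/green cell ratio (normalised): normalised mesenchymal count divided by normalised epithelial count so high means epithelial killing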). As to conditions: imaging cell counts, at 1 µM; for red/green cell ratio (normalised): actives lie on both sides.
Assay [13] concerns Aerobactin synthetase IucA (Klebsiella pneumoniae hvKP1). Briefly: Biochemical IucA enzyme inhibition primary screen of the Spectrum library (AID 1346200).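 Also: 100% = wells without compound and 0% = wells lacking enzyme.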 As to conditions: malachite green pyrophosphate, A620, at 8 µM, stronger effect = lower value.
Assay [14] is described as follows: sensitizers of A549 cells to miR-34 induction, primary screen, imaging, A549 dox-inducible miR-34, nuclei and caspase counts (AID 1347080;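 active = compounds whose cell count with miR-34 switched on is under 0.7 times the count with it off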). As to conditions: A549 miR-34 inducible, Hoechst nuclei count, 48 h.
Assay [15] deals with NAD(+) hydrolase SARM1 (Homo sapiens) (UniProt Q6SZW1). Nature of the assay: SARM1 TIR NADase inhibitors, cell lysate, NAD-Glo luminescence (AID 1508614;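 active = compound whose remaining NAD level is above about 45 nM, limit read from the data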;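 also: higher remaining NAD means stronger inhibition of SARM1 NADase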). As to conditions: SAM-TIR HEK293T lysate NADase, at 1 µM, stronger effect = higher value.
In assay [16] the target is Mitogen-activated protein kinase 7 (Homo sapiens) (UniProt Q13164). Briefly: ERK5 transactivation activators in reporter cells, primary screen, cell-based, HTS (AID 1508626;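 active = luciferase signal above three times the same-plate solvent-only control wells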;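 also: luciferase driven by Gal4-ERK5 fusion binding five Gal4 sites before minimal TATA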). To be noted: HeLa Gal4-ERK5 transactivation, 18 h, at 5 µM, stronger effect = higher value.
Assay [17] is described as follows: circadian clock period modulators, cell-based, LOPAC library, luminescence reporter (AID 2774).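 Also: values are relative to mean of DMSO wells on each plate.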 To be noted: circadian reporter cells, at 7 µM, actives lie on both sides.
Assay [18] in a line: viability rescue of complex I mutant cybrids, primary screen, cell-based, galactose medium, ATP luminescence (AID 1645843;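 active = z-score of at least 1.8 in each of two replicates, scored against plate mean and spread of sample wells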;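 also: positive z means more ATP and so rescue of galactose-driven cybrid death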). As to conditions: complex I mutant cybrid cells, 72 h, stronger effect = higher value.
The target in assay [19] is ATP-dependent translocase ABCB1 (Homo sapiens) (UniProt P08183). Nature of the assay: MDR1 (ABCB1) efflux transporter inhibition, cell-based (AID 377; in the data active = fluorescence slope change above about 50%). As to conditions: MDR1-expressing cells, fluorescent substrate accumulation slope; stronger effect = higher value; concentration not given here.
Assay [20] in a line: survival rescue of mitochondrial mutant cells in low glucose, primary screen, MELAS cybrids, Rieske KO mouse fibroblasts, CellTiter-Glo (AID 1508586;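 active = mean z-score across replicates of 1.96 or higher in either the MELAS or the Rieske mutant cell line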;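 also: z relative to plate mean and SD of compound and empty wells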).
Setting [21] is: measured here: epithelial PC-3E GFP cell survival.
Setting [22] is: measured here: mesenchymal TEM4-18 mCherry cell survival.
Where [23] appears, read: measured here: relative caspase fold change +Dox/-Dox.
Setting [24] is: measured here: total cells with miR-34 induction, stronger effect = lower value.
The mark [25] stands for this setting: measured here: total cells without miR-34 induction.

We go through five compounds from PubChem BioAssay.

Values joined by “and” are separate entries in the source; they are usually repeats but may differ in a detail not shown here. Equal entries are not always repeated. Inconclusive results are not listed. For some assays here: Results with a measured potency or affinity are listed apart. The source holds several records for some structures; these can differ, active in one and inactive in another. Active and inactive are the calls of the source. Unless noted, no rule for the calls is given here.

Sequence of Mitogen-activated protein kinase 7 (Homo sapiens) (Q13164 whole entry, looked up, the tested form may be a part): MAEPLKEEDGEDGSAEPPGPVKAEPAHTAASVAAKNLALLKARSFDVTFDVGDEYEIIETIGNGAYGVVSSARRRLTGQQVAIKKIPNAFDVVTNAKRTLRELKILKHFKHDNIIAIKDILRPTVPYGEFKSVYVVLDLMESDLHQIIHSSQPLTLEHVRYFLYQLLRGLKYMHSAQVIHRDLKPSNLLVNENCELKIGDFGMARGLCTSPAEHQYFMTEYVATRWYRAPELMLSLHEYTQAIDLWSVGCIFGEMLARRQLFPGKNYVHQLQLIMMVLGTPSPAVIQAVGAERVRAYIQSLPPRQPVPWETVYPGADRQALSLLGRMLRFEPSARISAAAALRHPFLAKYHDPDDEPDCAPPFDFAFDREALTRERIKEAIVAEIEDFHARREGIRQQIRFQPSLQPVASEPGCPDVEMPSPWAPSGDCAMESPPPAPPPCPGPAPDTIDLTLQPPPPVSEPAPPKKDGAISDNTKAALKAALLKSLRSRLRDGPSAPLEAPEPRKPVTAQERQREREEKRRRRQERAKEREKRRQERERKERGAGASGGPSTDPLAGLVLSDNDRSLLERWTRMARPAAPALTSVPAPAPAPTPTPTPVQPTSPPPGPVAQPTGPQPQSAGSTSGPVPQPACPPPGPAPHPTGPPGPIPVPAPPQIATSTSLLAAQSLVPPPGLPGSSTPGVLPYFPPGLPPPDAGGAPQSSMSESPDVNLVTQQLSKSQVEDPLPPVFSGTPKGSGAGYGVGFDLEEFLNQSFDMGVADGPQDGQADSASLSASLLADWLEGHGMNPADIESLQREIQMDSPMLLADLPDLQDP
Sequence of 6-phosphogluconate dehydrogenase, decarboxylating (Homo sapiens) (P52209 whole entry, looked up): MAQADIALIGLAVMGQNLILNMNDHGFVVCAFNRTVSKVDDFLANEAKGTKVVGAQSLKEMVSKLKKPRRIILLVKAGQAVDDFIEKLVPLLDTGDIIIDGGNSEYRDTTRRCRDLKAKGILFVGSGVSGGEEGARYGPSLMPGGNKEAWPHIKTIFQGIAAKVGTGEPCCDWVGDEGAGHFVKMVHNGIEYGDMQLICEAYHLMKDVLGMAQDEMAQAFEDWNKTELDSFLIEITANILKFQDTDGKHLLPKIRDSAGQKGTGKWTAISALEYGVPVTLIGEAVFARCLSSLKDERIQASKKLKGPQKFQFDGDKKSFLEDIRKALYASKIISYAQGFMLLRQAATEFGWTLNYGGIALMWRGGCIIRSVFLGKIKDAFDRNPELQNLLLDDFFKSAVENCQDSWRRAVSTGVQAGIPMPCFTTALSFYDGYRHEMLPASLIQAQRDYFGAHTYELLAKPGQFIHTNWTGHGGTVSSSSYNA
Sequence of NAD(+) hydrolase SARM1 (Homo sapiens) (Q6SZW1 whole entry, looked up, the tested form may be a part): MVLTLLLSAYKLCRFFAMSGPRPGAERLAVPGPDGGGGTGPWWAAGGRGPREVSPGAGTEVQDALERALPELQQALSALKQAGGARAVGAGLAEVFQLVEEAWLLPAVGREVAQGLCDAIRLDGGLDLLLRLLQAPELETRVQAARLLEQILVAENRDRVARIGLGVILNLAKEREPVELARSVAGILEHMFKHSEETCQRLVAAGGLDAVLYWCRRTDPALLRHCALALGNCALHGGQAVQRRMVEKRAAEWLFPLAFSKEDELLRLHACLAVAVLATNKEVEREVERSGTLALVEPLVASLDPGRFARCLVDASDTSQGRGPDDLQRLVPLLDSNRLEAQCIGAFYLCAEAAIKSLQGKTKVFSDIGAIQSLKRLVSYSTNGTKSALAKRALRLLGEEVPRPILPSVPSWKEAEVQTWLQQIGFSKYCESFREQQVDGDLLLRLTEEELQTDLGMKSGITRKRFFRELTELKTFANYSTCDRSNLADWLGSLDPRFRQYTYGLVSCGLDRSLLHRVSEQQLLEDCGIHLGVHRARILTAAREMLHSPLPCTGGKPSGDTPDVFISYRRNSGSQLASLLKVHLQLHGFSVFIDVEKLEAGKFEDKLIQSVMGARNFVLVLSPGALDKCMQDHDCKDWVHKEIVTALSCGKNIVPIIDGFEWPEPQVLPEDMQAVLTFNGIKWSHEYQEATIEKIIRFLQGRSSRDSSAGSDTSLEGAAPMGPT
Sequence of ATP-dependent translocase ABCB1 (Homo sapiens) (P08183 whole entry, looked up): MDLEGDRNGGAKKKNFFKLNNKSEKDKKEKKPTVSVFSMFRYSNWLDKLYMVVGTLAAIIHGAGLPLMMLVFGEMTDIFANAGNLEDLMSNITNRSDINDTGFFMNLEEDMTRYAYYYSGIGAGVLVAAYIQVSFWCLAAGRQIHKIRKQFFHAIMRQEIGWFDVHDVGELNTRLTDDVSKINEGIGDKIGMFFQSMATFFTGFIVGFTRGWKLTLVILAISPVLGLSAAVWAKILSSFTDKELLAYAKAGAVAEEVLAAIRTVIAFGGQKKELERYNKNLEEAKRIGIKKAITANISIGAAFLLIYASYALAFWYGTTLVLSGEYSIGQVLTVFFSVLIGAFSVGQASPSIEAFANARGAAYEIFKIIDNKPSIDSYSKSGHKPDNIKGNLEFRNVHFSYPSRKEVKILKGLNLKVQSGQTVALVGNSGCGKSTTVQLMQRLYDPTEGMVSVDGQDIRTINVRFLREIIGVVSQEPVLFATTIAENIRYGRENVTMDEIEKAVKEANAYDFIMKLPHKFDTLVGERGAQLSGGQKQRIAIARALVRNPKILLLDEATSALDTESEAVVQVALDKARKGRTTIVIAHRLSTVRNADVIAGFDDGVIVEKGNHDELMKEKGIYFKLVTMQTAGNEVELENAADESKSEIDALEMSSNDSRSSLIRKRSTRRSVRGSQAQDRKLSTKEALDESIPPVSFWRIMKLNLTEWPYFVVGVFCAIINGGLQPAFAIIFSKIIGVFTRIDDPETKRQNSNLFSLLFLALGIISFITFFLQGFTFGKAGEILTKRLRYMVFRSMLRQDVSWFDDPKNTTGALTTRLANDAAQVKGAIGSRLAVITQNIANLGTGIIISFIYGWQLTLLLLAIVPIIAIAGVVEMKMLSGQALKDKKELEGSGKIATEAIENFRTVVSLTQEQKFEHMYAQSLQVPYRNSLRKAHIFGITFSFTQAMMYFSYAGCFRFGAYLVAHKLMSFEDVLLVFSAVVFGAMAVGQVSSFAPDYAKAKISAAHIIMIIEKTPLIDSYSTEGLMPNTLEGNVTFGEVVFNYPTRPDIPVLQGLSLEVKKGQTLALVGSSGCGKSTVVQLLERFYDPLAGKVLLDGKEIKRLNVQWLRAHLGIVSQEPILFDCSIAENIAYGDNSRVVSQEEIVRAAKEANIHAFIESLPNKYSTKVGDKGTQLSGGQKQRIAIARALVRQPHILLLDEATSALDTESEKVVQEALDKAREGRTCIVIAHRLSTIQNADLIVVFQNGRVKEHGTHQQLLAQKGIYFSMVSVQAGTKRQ

As a reminder, the inhibition is the drop in the measured response relative to a control, in per cent. For orientation: viability means a read-out of living cells in per cent, often relative to untreated cells. As for `O=[N+]([O-])c1cc([As](=O)(O)O)ccc1O`, the inhibition in [1] was 4.6%; in assay [11], 11.3% (inactive). In addition, the score in assay [2] worked out at 1.17. The rescue above control in assay [3] was -4.04. The cytochrome c release ratio in [4] was found to be 1.09. In addition, in assay [5], the inhibition of aggregation is 3.7%. In addition, the glutamate uptake change in [6] was -17%. Also, in assay [7], the inclusion score was determined as 1.5. Moreover, the aggregation suppression score in assay [8] stood at 1.08. Further, the survival in assay [9] was 4.83 (inactive). Further, the parasite load remaining in assay [10] was 90.8% (inactive) and -0.22% (active) and 33.7% (inactive). In assay [10], the viability was 83.9% and 75.8% and 93.4%. Also, the red/green cell ratio (normalised) in [12] was 1.34 (inactive). Moreover, the normalised cell number in assay [12] (setting [21]) is 0.89; in assay [12] (setting [22]) it was 1.19. In [13], the activity remaining was 112% (inactive). For the same compound, the fold change in assay [14] (stronger effect = lower value) is 0.929 (inactive) and 0.938 (inactive); in [14] (setting [23]) it was 0.651 and 3.1. Besides, the cell count was 8580 and 11200 in [14] (setting [24]); 9240 and 11900 in assay [14] (setting [25]). Besides, the remaining NAD in assay [15] was 10 nM (inactive). For the same compound, the luciferase signal in [16] was 44 AU (inactive).

For `O=C(O)CC[N+](=O)[O-]`, the period change in assay [17] was -0.005 h (inactive). Moreover, the inhibition in assay [11] was -4.59% (inactive). The red/green cell ratio (normalised) in [12] is 1.06 (inactive). Besides, the normalised cell number in assay [12] (setting [21]) was 0.86; in [12] (setting [22]), 0.91. The activity remaining in assay [13] is 105% (inactive). Moreover, the fold change was 1.06 (inactive) in assay [14] (stronger effect = lower value) and 2.1 in assay [14] (setting [23]). Moreover, the cell count in assay [14] (setting [24]) was 10800; in assay [14] (setting [25]) it was 10200. The luciferase signal in assay [16] was 152 AU (inactive). Besides, the z-score in assay [18] was -0.29 (inactive).

Consider `COc1ccc2c3c([nH]c2c1)C(C)=NCC3`, for which the fluorescence slope change in [19] is 7.9% (inactive). For the same compound, the inhibition was -62.4% in assay [1] and -10.2% (inactive) in assay [11]. Also, the score in assay [2] amounted to 1.32. Moreover, the rescue above control in [3] is -1.53. In [4], the cytochrome c release ratio amounted to 0.94. This compound came in with an inhibition of aggregation in assay [5] of 51%. In addition, in assay [6], the glutamate uptake change came out at 48%. For the same compound, the inclusion score in assay [7] was 2. In assay [8], the aggregation suppression score is 0.883. The survival in assay [9] was 6 (inactive). The parasite load remaining in assay [10] was 83.9% (inactive) and 28.8% (inactive) and 84.4% (inactive). Moreover, the viability in assay [10] was 103% and 71.6% and 83.5%. For the same compound, the red/green cell ratio (normalised) in [12] was 0.92 (inactive). Besides, the normalised cell number in [12] (setting [21]) is 1.06; in assay [12] (setting [22]), 0.98. For the same compound, the activity remaining in assay [13] was 124% (inactive). The fold change in assay [14] (stronger effect = lower value) is 0.95 (inactive); in assay [14] (setting [23]) it was 1.3. Also, the cell count in assay [14] (setting [24]) stood at 8720; in [14] (setting [25]) it was 9180. Further, the luciferase signal in [16] was 68 AU (inactive).

With `C[C@@H](N)[C@@H](O)c1ccccc1`, the parasite load remaining in assay [10] was 28.8% (inactive). Besides, in [10], the viability worked out at 110%. Moreover, the inhibition in assay [11] is -16.8% (inactive) and 9.51% (inactive). The red/green cell ratio (normalised) in assay [12] was 0.97 (inactive). For the same compound, the figures for the normalised cell number in [12] (setting [21]) and in assay [12] (setting [22]) were 1.13 and 1.1, respectively. Also, the activity remaining in assay [13] was 122% (inactive). Moreover, the fold change in assay [14] (stronger effect = lower value) is 0.851 (inactive); in assay [14] (setting [23]), 1.36. For the same compound, the results for the cell count in assay [14] (setting [24]) and in [14] (setting [25]) were 8010 and 9410, respectively. For the same compound, the z-score in [20] (MELAS cybrid survival, CellTiter-Glo 48 h, stronger effect = higher value) is -0.426 (inactive); in [20] (Rieske KO mouse fibroblast survival, CellTiter-Glo 72 h), -0.509.

Turning to `O=C1C=CC(=O)c2c(O)cccc21`, the inhibition in assay [1] is -40.3%; in [11], -2.17% (inactive). In addition, the score in [2] turned out to be 0.54. In assay [3], the rescue above control came to 2.83. For the same compound, in [4], the cytochrome c release ratio was 0.82. For the same compound, the inhibition of aggregation in assay [5] came to 100%. For the same compound, the glutamate uptake change in [6] was determined as 42.9%. Moreover, the aggregation suppression score in [8] turned out to be 0.876. Also, the red/green cell ratio (normalised) in assay [12] is 0.98 (inactive). The normalised cell number in assay [12] (setting [21]) stood at 1.05; in assay [12] (setting [22]), 1.03. The activity remaining in [13] is 127% (inactive). The fold change in [14] (stronger effect = lower value) was 0.989 (inactive); in assay [14] (setting [23]), 0.796. Moreover, the cell count was determined as 2420 in [14] (setting [24]) and 2440 in assay [14] (setting [25]). In addition, in assay [16], the luciferase signal is 52 AU (inactive).
